# Screening results deposited in PubChem by National Center for Advancing Translational Sciences (NCATS).
# TGFb SMAD3 inh – TGF-b pathway inhibition. AID 588855. hit rate 1.2% among 410,000. Potency, µM (series often up to 46.1 µM), for inactives: at the top dose activity, negative = inhibition, actives largely listed as inhibitors. HepG2 CAGA-GFP TGF-b/SMAD3 reporter, GFP fluorescence, 18 h; TGF-beta stimulated, 500 pg/mL final; note: potency is the fitted concentration of half-maximal effect; % is set by controls: 0 for no effect and ±100 for the full control effect; nearly all actives have a fitted effect of over 65% in size
#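 HEPG2 CAGA-GFP cells (1000/well, DMEM with 1% FBS) were pre-incubated 2 h at 37 degrees C, given compound by pin tool, then stimulated with TGF-beta at 500 pg/mL final for 18 h before per-cell GFP fluorescence imaging.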
# TDP1 block – TDP1 (human) enzyme inhibition | AID 485290 | recombinant TDP1, AlphaScreen DNA substrate cleavage | hit rate 0.28% among 350,000 | Potency, µM (series often up to 130 µM), inactives show at the highest dose activity change, negative = inhibition, usual class: inhibitors; note: potency is the fitted concentration of half-maximal effect; % is set by controls: 0 for no effect and ±100 for the full control effect; nearly all actives have a fitted effect of over 40% in size
# Target sequence (Q9NUW8 whole entry, looked up): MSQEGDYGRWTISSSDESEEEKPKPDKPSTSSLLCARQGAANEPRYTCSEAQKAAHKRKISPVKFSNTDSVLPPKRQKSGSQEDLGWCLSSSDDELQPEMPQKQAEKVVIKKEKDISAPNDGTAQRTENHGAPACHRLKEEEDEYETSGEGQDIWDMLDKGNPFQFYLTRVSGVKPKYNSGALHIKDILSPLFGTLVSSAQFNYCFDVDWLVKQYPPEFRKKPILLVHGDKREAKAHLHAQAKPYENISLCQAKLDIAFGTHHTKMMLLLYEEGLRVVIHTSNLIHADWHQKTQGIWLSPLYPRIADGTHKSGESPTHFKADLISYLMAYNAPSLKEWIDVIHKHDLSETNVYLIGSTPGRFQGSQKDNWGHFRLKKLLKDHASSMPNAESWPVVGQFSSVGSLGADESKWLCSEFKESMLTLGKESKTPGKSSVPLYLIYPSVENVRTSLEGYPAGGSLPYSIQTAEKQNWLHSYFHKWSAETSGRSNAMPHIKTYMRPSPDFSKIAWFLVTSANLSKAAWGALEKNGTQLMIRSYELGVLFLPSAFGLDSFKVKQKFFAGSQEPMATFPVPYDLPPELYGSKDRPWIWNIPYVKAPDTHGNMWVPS
#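 Tdp1 1 nM final; 15 min RT w/ cpd; substrate 15 nM, 5 min; beads 10 ug/ml, 10 min; AlphaScreen read. Neg ctrl: no enzyme.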
# TDP1 cell CPT – DT40-hTDP1 cell growth loss with CPT; chicken DT40 Tdp1-/-;hTDP1 cells + 20 nM CPT, ATP luminescence, 48 h; Potency, µM (series often up to 46.2 µM), for inactives: at the highest dose activity change, negative = growth inhibition, actives largely listed as inhibitors; hit rate 12% among 420,000; AID 686979; note: potency is the fitted concentration of half-maximal effect; % is set by controls: 0 for no effect and ±100 for the full control effect; nearly all actives have a fitted effect of over 55% in size
#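 Chicken DT40 Tdp1-/- cells stably complemented with human TDP1 were seeded at 400 cells/well in medium containing 20 nM camptothecin, exposed to pin-transferred compounds, and grown at 37 °C for at least 48 hr. Viability was read as ATP luminescence.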
# DT40 TDP1 no CPT – qHTS for Inhibitors of human tyrosyl-DNA phosphodiesterase 1 (TDP1): qHTS in cells in absence of CPT. DT40 Tdp1-/- hTDP1 cells, no CPT, ATP luminescence, 48 h. Potency, µM (highest dose often 46.2 µM), for inactives: at the highest dose activity change, negative = growth inhibition, most hits filed as inhibitors. hit rate 15% among 420,000; note: potency is the fitted concentration of half-maximal effect; % is set by controls: 0 for no effect and ±100 for the full control effect; nearly all actives have a fitted effect of over 55% in size
#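 Growth kinetics read by CellTiter-Glo luminescence after ≥48 hr at 37 °C. Cells: DT40 Tdp1-/- stably carrying human TDP1, 400 per well, compound exposure in the absence of CPT (DMSO vehicle).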
# IL1B secr inh – blocks inflammasome-driven IL-1 beta release; THP-1 LPS/ATP IL-1B secretion, AlphaLISA, 16 h; stronger effect = lower value; activity change, % at 57.5 µM; hit rate 4.7% among 360,000; AID 743279; in the data active = activity change below about -50%; inconclusive = mostly about -30% to -49%; note: % is set by controls: 0 for no effect and ±100 for the full control effect
#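 Secreted IL-1B measured by AlphaLISA bead assay after 16 h compound exposure of THP-1 cells; compounds (final up to 57.5 uM) added 1 h before LPS (250 ng/mL) and ATP (1.25 mM) stimulation; lower signal means less secretion.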
# HepG2 viability – counter-screen for TGF-b inhibitors: cytotoxicity in HepG2 cells | HepG2 CAGA-GFP viability, ATP luminescence, 18 h | Potency, µM (doses to about 46.1 µM), for inactives: at the top dose activity change, negative = cytotoxicity, hits mostly cytotoxic | hit rate 0.76% among 410,000 | AID 588856; note: potency is the fitted concentration of half-maximal effect
#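 HepG2 CAGA-GFP cells (1000/well, DMEM with 1% FBS) received compound, then TGF-beta at 500 pg/mL final, and were incubated 18 hours at 37 degrees C. Viability was read by CellTiter-Glo luminescence. Media-only wells were set as complete cell-killing and DMSO as no toxicity.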
# The depositor's hits bear a star; i = inactive; u = inconclusive; x = no result shown; [ ] = another dose, or the depositor's remark. This is a sample that favours compounds with a hit; in the whole collection about 19% have one here. Unless noted, calls come from the whole dose curve; as a rule, active = well fitted curve in the direction sought with a large enough effect; inconclusive = small, poorly fitted or top-dose-only effect, or another doubt; inactive = no such curve, though single readings can be large; an effect the other way counts as inactive or inconclusive.
SMILES,TGFb SMAD3 inh,TDP1 block,TDP1 cell CPT,DT40 TDP1 no CPT,IL1B secr inh,HepG2 viability
COc1ccccc1N(Cc1ccccc1)S(=O)(=O)c1cc(C(=O)O)ccc1Cl,16%,-3%,4%,0%,29,-18%
O=C(Nc1cc(C(F)(F)F)ccc1Cl)c1cc(-c2cccs2)nc2ccccc12,-22%,x,-11%,-29%,x,-8%
Cc1cccc(OCCC(=O)NO)c1,x,x,10µM*,10µM*,x,x
CCCc1ncc(CN2CCCC(C(=O)Nc3ccc(-c4cccc(OC)c4)cc3)C2)cn1 (stereo not drawn),u,10%,23µM*,u,-9,-31%
COc1cc2nc(N3CCCN(C)CC3)nc(OC3CCN(C)CC3)c2cc1OC,-22%,x,u,14µM*,x,-63%
COc1ccc(Cc2nc3ccc(C(=O)NCC(C)(C)OC)cc3o2)cc1,-16%,x,u,u,-13,-17%
COc1ccc2[nH]c3c(=O)n(CCCCC(=O)NCCC(C)C)c(=S)[nH]c3c2c1,-8%,6%,15µM*,21µM*,-5,2%
CCS(=O)(=O)N1CCN(c2cc3c(cc2[N+](=O)[O-])n(C)c(=O)n3C)CC1,u,5%,2%,u,8,-2%
CN(C)c1ccc(/C=C/c2ccnc3ccc(O)cc23)cc1,19%,x,u,u,x,-36%
CCc1ccc(C2N3CC4(C)CN2CC(c2ccccc2)(C3)C4=O)cc1 (stereo not drawn),-23%,2%,u,u,x,-10%
CCOc1ccc(CNc2ccc(N3CCCC3)cc2)cc1,u,11%,9.2µM*,8.2µM*,4,-32%
CCOc1cccc2cc(-c3nc(-c4ccc(Cl)cc4)c(C)s3)c(=O)oc12,-12%,1%,7%,-8%,x,-27%
Cn1c(=O)c2sccc2n2c(CCCC(=O)NC3CCCCC3)nnc12,2%,-5%,-15%,-3%,x,-1%
Cc1ncc2c(c1CNC(=O)/C=C/c1cccs1)CCN(C(=O)c1c(C)noc1C)C2,x,x,16%[9.04 µM],-13%,x,x
COc1ccc(C=C(C(=O)c2ccccc2)C(=O)c2ccccc2)cc1,u,x,u,u,-82*,11µM*
COc1ccc(Nc2cc(C(=O)NCc3ccco3)c3ccccc3n2)cc1,x,-2%,x,x,x,x
CCOc1ccc(CNCCN2CCCC2)cc1,1%,x,u,21µM*,-15,-12%
Cn1c(=O)c2c(nc(NCc3cccnc3)n2Cc2ccc(Cl)cc2)n(C)c1=O,3%,7%,u,5.8µM*,u,-40%
Cc1ccc(CNC(=O)c2cnn(-c3ccc(F)cc3F)c2C2CCN(C(=O)OC(C)(C)C)CC2)cc1,u,-2%,u,u,x,-5%
C(=N\Nc1nc(N2CCOCC2)nc(N2CCOCC2)n1)/c1cccnc1,2%,-5%,0%,-11%,18,3%
CCOC(=O)c1sc2ccccc2c1S(=O)(=O)N1CCN(c2cccc(C)c2C)CC1,-32%,5%,u,u,x,9%
O=C(Nc1ccccn1)C(c1ccccc1)c1ccccc1,-1%,x,15µM*,21µM*,33,-5%
CCN(C(=O)CN1C(=O)S/C(=C\c2ccc(F)cc2)C1=O)C1CCS(=O)(=O)C1 (stereo not drawn),9%,8%,u,u,-16,-24%
Cc1cccc(NC(=O)COC(=O)c2cccc3c2C(=O)c2ccccc2C3=O)c1C,u,6%,u,16µM*,-19,-1%
CCOC(=O)c1nnn(CC(=O)N2N=C(c3ccccc3)CC2c2ccccc2)c1C(=O)OCC (stereo not drawn),-7%,1%,u,18µM*,21,-21%
SMILES,TGFb SMAD3 inh,TDP1 block,TDP1 cell CPT,DT40 TDP1 no CPT,IL1B secr inh,HepG2 viability
O=C(NCCS(=O)(=O)N1CCN(Cc2ccccc2)CC1)c1ccccc1,-13%,x,6%,u,5,10%
O=C(NCc1ccco1)Nc1cccc([N+](=O)[O-])c1,-15%,x,u,-10%,-3,16%
OC(COc1ccc(F)cc1Cl)CN1CCC(Cc2ccccc2)CC1 (stereo not drawn),u,x,u,21µM*,-61*,16µM*
CCOC(=O)c1nc2sc3c(c2c(=O)n1C(C)C(=O)OCC)CCCC3 (stereo not drawn),-4%,-9%,10µM*,u,u,2%
CCc1ccc(NC(=O)C(CC)n2c(=O)c(-c3ccccc3NC(C)=O)nc3ccccc32)cc1 (stereo not drawn),u,6%,23µM*,23µM*,x,-35%
CC(=O)c1ccc(NC(=O)CCn2cccn2)cc1,1%,6%,27%,0%,x,-2%
CCn1cc(S(=O)(=O)c2ccccc2)c(=O)c2cc(F)c(N3CCCCCC3)cc21,-2%,-5%,u,u,x,0%
Oc1c(C(c2ccccc2Cl)N2CCCC2)sc2nc(-c3ccco3)nn12 (stereo not drawn),1%,0%,u,u,x,-12%
O=C(Nc1ccc(N2CCN(C(=O)c3ccco3)CC2)c(Cl)c1)c1cccnc1,-1%,0%,u,u,-67*,3%
CNC(=O)C1CCC(Cn2c(=O)c3sccc3n(CC(=O)N3CCC(C)CC3)c2=O)CC1 (stereo not drawn),u,-2%,2%,1%,x,-25%
Cc1cccc(C)c1NC(=O)CSc1nnc(-c2ccco2)c(-c2ccco2)n1,-26%,x,-11%,-23%,-77*,-12%
CCC(C)(C)C1CCC2(CC1)NC(=O)N(CC(=O)N(C)CC(=O)Nc1ccccc1C(F)(F)F)C2=O (stereo not drawn),2%,6%,23µM*,u,i,-14%
Cc1ccc2sc(NNC(=O)c3cc(=O)c4ccccc4o3)nc2c1C,u,x,29µM*,u,31,-54%
CNS(=O)(=O)c1cn(CC(=O)Nc2ccc(F)cc2F)cc1S(=O)(=O)NC,0%,8%,-12%,-11%,x,0%
